High-throughput results: PubChem BioAssay, The Scripps Research Institute Molecular Screening Center
PME-1 inh = PME-1 inhibitors via competitive probe labeling, primary screen, biochemical, fluorescence polarization, FP-Rh probe, HTS; Protein phosphatase methylesterase 1 (Homo sapiens), Q9Y570; recombinant PME-1; inhibition, % at 5.9 µM; actives 0.53% (n = 320,000); AID 2130, 2009;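 active means inhibition above the campaign mean of all compounds plus 3 SD, cut at about 26% in these data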;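 further: competitive labeling of PME-1 active site by serine hydrolase directed probe; inhibitors block probe labeling so polarization falls and inhibition rises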
pPAFAH FP inh = pPAFAH enzyme inhibitors, primary screen, biochemical, fluorescence polarization, human; actives 1.5% (n = 330,000); inhibition, % at 3.39 µM; Platelet-activating factor acetylhydrolase (Homo sapiens), Q13093; recombinant pPAFAH, FP-rhodamine probe fluorescence polarization;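 active means inhibition above the mean inhibition across the screen plus 3 SD, cut at about 25% in these data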;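 further: inhibitors block binding of the rhodamine activity-based probe so polarization drops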
Target sequence (Q13093 whole entry, looked up): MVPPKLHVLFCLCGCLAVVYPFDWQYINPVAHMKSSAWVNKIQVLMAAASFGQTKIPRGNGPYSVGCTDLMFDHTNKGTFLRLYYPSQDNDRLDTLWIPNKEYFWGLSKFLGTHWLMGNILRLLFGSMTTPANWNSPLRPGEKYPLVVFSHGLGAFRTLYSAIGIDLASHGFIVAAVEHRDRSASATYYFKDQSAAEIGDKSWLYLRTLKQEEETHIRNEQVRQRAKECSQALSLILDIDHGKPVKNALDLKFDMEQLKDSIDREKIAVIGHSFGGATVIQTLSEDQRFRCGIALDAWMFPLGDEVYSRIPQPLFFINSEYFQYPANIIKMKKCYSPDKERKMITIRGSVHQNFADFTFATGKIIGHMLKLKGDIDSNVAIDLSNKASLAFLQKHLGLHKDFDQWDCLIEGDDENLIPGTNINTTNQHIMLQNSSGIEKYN
Fam108B inh = mouse Fam108B serine hydrolase inhibitors, primary screen, counter-screen for RBBP9 inhibitor project, biochemical, fluorescence polarization | actives 0.33% (n = 300,000) | inhibition, % at 9.51 µM | recombinant Fam108B, FP-Rh probe fluorescence polarization;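 active means inhibition above the screen mean inhibition plus 3 SD, computed separately per campaign, cut at about 18% in these data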;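 further: inhibitors lower polarization as less probe binds the enzyme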
PAFAH2 FP inh = PAFAH2 enzyme inhibitors, primary screen, biochemical, fluorescence polarization, human; actives 0.99% (n = 340,000); recombinant PAFAH2, FP-rhodamine activity probe; AID 492956, 2010; inhibition, % at 3.39 µM;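 active means inhibition above the mean over all tested compounds plus 3 SD, cut at about 30% in these data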;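 further: inhibitors block probe labeling of enzyme so polarization drops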
PAFAH1B3 FP inh = PAFAH1B3 enzyme inhibitors, primary screen, biochemical, fluorescence polarization, human; actives 0.28% (n = 340,000); inhibition, % at 3.39 µM; recombinant PAFAH1B3, FP-rhodamine probe;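 active means inhibition above the screen-wide average of all tested compounds plus 3 SD, cut at about 25% in these data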
Target sequence (Q15102 whole entry, looked up): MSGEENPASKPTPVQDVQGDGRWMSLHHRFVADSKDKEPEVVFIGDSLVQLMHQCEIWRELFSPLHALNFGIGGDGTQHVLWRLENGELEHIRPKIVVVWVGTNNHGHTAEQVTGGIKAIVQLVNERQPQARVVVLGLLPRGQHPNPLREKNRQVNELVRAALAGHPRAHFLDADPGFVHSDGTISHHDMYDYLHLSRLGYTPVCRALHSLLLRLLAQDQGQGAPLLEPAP
PAFAH1B2 inh = PAFAH1B2 enzyme inhibitors, primary screen, biochemical, fluorescence polarization, human. recombinant PAFAH1B2, FP-rhodamine activity probe. actives 1.2% (n = 340,000). inhibition, % at 3.39 µM. Platelet-activating factor acetylhydrolase IB subunit alpha2 (Homo sapiens), P68402;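 active means inhibition above the mean of all tested compounds plus 3 SD, cut at about 24% in these data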
Each line names hits and unclear results; the compound was inactive in the other large screens; ! = not confirmed by another sample. A selection: hits, their analogues and other compounds. The true share with any hit is near 2.9%.

CC1C2(C)OC(=N)C(C#N)(C(C)O2)C1(C#N)C#N (stereo not given)	PAFAH2 FP inh 75, PAFAH1B3 FP inh 60, PAFAH1B2 inh 53
CC1Cc2ccccc2N1C(=O)COC(=O)CSc1ccc(F)cc1 (stereo not given)	PAFAH1B2 inh 25.5
COc1ccccc1OCCC(=O)OCC(=O)Nc1ccc2c(c1)OCO2	none (no result: PME-1 inh, Fam108B inh)
N#CC1=C2N=C(N)c3c(sc4c3CCCCC4)N2C2=C(C(=O)CCC2)C1c1ccccc1 (stereo not given)	pPAFAH FP inh 30
O=C(O)c1ccc(S(=O)(=O)c2ccc3c(c2)C(=O)N(NC(=O)c2ccc(O)cc2)C3=O)cc1	none
CC(C)c1ccc(OCC(=O)NCc2n[nH]c(=O)c3ccccc23)cc1	none
CN[C@H]1CCc2cc(OC)c(OC)c(OC)c2-c2ccc(N(C)CC(OC)OC)c(=O)cc21	none
Cc1ccc(S(=O)(=O)N2CCCC2c2nc3ccccc3s2)cc1 (stereo not given)	pPAFAH FP inh 31
Cc1n[nH]c(=S)n1/N=C/c1ccc(OCc2ccc(Cl)cc2)cc1	PAFAH1B2 inh 28
Cc1cc(C)cc(OCC(=O)OCC(=O)Nc2cc(S(=O)(=O)N3CCOCC3)ccc2C)c1	none (no result: Fam108B inh)
CCN(Cc1ccccc1)C(=O)CCc1nnc(CCCc2ccccc2)o1	PAFAH1B2 inh 26
O=C(COc1ccc(C(=O)c2ccccc2)cc1)NCc1ccc(F)cc1	none
COc1ccc(CC(=S)NCCc2ccccc2)cc1	none
Cc1ccc(Nc2nc(-c3ccc(S(=O)(=O)N4CCCC4)cc3)cs2)cc1C	none
Cc1ccc(S(=O)(=O)N2CCN(C(=O)COC(=O)CCOc3ccc(C(C)(C)C)cc3)CC2)cc1	none
Cc1cccc2sc(NNC(=O)c3cc(=O)c4ccccc4o3)nc12	PME-1 inh 47.3, pPAFAH FP inh 26.7
Cc1ccc(CSCCNS(=O)(=O)c2ccc(C)cc2)cc1	PAFAH1B2 inh 24.8
CCCCCn1c(NC(=O)c2ccco2)c(S(=O)(=O)c2ccc(C)cc2)c2nc3ccccc3nc21	PAFAH2 FP inh 42.5, PAFAH1B3 FP inh 57.4, PAFAH1B2 inh 29.9
CCCCN(C(=O)c1cccc(-n2cccc2)c1)c1c(N)n(Cc2ccccc2)c(=O)[nH]c1=O	pPAFAH FP inh 33
CCOC(=O)CC1CCCCN1C(=O)CCCn1nnnc1CN1CCC(C)CC1 (stereo not given)	none
O=c1cc(-c2ccccc2)nc(SCc2ccccc2F)[nH]1	none
CCOc1cc(/C=N/Nc2nc(-c3cccs3)c(NC(C)=O)s2)ccc1O	pPAFAH FP inh 25
OCCN(CCO)c1ccc(C(c2ccccc2Cl)c2ccc(N(CCO)CCO)cc2Cl)c(Cl)c1	pPAFAH FP inh 24.8
O=C(NCCc1ccc(Cl)cc1)C1CCC(=O)N1Cc1ccc(F)cc1 (stereo not given)	PAFAH1B2 inh 28
COc1ccc(OC)c(N(CC(=O)Nc2ccccc2F)S(=O)(=O)c2ccccc2)c1	none
CCN(CC(=O)NC1CC1)S(=O)(=O)c1ccc(OC)cc1	none
COc1ccccc1NC(=O)c1c([N+](=O)[O-])c(C(C)(C)C)nn1C	pPAFAH FP inh 31
Cc1nn(-c2ccc(F)cc2)c2nc(N)c(C#N)c(-c3cccs3)c12	none
COc1ccc(NS(=O)(=O)c2ccc(C)c(C(=O)N(C)CCc3ccc(OC)c(OC)c3)c2)cc1	none
O=C1C(Cl)=C(N2CCCCCC2)C(=O)N1c1ccc(Cl)cc1	none
CCOC(=O)c1c(C)[nH]c(N=Nc2ccc(C)cc2)c1C	none
O=C(COC(=O)CSc1ccc([N+](=O)[O-])cc1)NCCCc1ccccc1	PAFAH1B2 inh 29.9
Oc1ccc(-c2csc(Nc3ncccn3)n2)c(O)c1	none
C=CCN(c1ccccc1)S(=O)(=O)c1cccc(C(=O)Nc2cccc(C)n2)c1	none
Cc1ccc(S(=O)(=O)CCC(=O)NCCN2C(=O)S/C(=C\c3ccccc3)C2=O)cc1	PME-1 inh 35.1
Cc1nc2nc[nH]n2c(=O)c1NC(=O)CC12CC3CC(CC(C3)C1)C2	PAFAH2 FP inh 36!, PAFAH1B2 inh 25
Cc1csc(NC(=O)c2c(-c3c(F)cccc3Cl)noc2C)n1	pPAFAH FP inh 33 (no result: Fam108B inh)
CCC(=O)OCn1nnc2ccccc2c1=O	none
CN(C1=C(NC(=O)c2ccccc2)C(=O)c2ccccc2C1=O)C1CCS(=O)(=O)C1 (stereo not given)	PAFAH2 FP inh 38, PAFAH1B3 FP inh 51
Cc1ccccc1NS(=O)(=O)c1ccc(-c2ccc(=O)[nH]n2)o1	none
O=C(CN1CCCCC1)NCC1(c2ccccc2)CCCC1	PAFAH1B2 inh 29
C/C(=N\Nc1nc2ccccc2s1)c1cccs1	PME-1 inh 31.7
COCCn1c(Cc2ccccc2)nnc1SC(C)C(=O)NC1CC1 (stereo not given)	none (no result: Fam108B inh)
O=C(NC1(O)C(=O)c2ccccc2C1=O)c1c(Cl)cccc1Cl	none (no result: PAFAH2 FP inh, PAFAH1B3 FP inh, PAFAH1B2 inh)
CCOc1ccc2nc(SCC(=O)NC(=O)NCc3ccco3)sc2c1	pPAFAH FP inh 26
CC(=O)Nc1ccc(NC(=O)C(C)OC(=O)C2(c3ccc(F)cc3)CCCC2)cc1 (stereo not given)	PAFAH1B2 inh 40.7
Nc1ccc(CSc2ccccc2)cc1	PAFAH1B2 inh 31.6 (no result: PME-1 inh, pPAFAH FP inh, Fam108B inh)
O=C(NNc1nc2c(F)cccc2s1)c1cc(=O)c2ccccc2o1	PME-1 inh 54.5
CCOC(=O)c1cc(-c2ccc(OC)cc2)nn1-c1ccc(C(=O)O)cc1	pPAFAH FP inh 30.7
COC(=O)c1ccc(C(=O)OC)c(NC(=O)CSc2n[nH]c(N)n2)c1	none (no result: PME-1 inh, Fam108B inh)
CN(CC(=O)Nc1ccc(Cl)cc1)CC(=O)Nc1cccc(Br)c1	none
O=C(CSCc1ccccc1Cl)NNC(=S)Nc1ccccc1	pPAFAH FP inh 28.9
CCOc1ccc(CCNC(=O)COC(=O)/C=C/c2ccc(C)o2)cc1OCC	none
CCOc1ccc(NS(=O)(=O)c2ccc(SC)cc2)cc1	pPAFAH FP inh 33.7
Cc1ccc2sc(NNC(=O)c3cc(=O)c4ccccc4o3)nc2c1C	PME-1 inh 46.0
CCCC(=O)Nc1sc(C(=O)Nc2cccc(N)c2)c(C)c1C(=O)OC	none
CC(C)(C)c1ccccc1NC(=O)N1CCNC(=O)C1CC(=O)Nc1ccc(F)cc1 (stereo not given)	none
CN(CC(=O)Nc1cccc(F)c1)C(=O)C1CC(=O)N(Cc2ccccc2)C1 (stereo not given)	none
O=C(COC(=O)C1(c2ccc(F)cc2)CCCC1)N1CCN(C(=O)c2ccco2)CC1	PAFAH1B2 inh 33
N#C/C(=N\Nc1ccc(Cl)cc1)C(=O)c1ccccc1	pPAFAH FP inh 26.8
